Measured values as given in publication PMC7862700, “An all-to-all approach to the identification of sequence-specific readers for epigenetic DNA modifications on cytosine”.

How the values were obtained:
Assay in all cases: DAPPL (digital affinity profiling via proximity ligation, sequencing); 10 mM Tris-HCl pH 7.5, 50 mM NaCl, 1 mM DTT, 4% glycerol, room temperature, 30 min; GST-TFs on glutathione beads, 16-mer random dsDNA library, 0.1% formaldehyde crosslink after washing; high values mean tight binding
[1] = biological target: T1, FLI1 (Homo sapiens, UniProt Q01543 1-452); settings: protein: recombinant; tags: N-terminal GST; dsDNA, one strand shown
T1 sequence: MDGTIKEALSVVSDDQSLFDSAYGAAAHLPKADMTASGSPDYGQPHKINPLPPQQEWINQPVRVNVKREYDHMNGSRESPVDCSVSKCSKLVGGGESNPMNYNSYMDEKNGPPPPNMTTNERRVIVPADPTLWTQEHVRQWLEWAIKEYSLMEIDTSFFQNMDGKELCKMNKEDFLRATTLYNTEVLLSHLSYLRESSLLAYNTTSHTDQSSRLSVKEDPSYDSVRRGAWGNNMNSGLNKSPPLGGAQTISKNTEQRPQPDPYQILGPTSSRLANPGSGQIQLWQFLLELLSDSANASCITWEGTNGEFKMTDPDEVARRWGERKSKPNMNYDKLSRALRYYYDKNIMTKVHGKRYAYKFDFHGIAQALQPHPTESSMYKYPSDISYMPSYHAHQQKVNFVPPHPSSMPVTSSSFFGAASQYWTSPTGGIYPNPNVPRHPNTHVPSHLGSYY
Procedure, shortened: (§1)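 GST fusions of human transcription factors were expressed in yeast and captured with glutathione beads. Once given DNA barcodes and pooled alongside a tag-only sample, they were incubated for 30 min at room temperature with 200 nmole of a random double-stranded 16-mer DNA library in Tris/NaCl/DTT/glycerol buffer, then washed, crosslinked (0.1% formaldehyde), proximity-ligated, PCR-amplified and sequenced on an Illumina NextSeq500. The binding signal of each hexamer is its read frequency for a factor divided by its frequency for the tag-only sample.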

[2] = biological target: T2, ELK1 (Homo sapiens, UniProt P19419 1-428); settings: protein: recombinant; tags: N-terminal GST; dsDNA, one strand shown
T2 sequence: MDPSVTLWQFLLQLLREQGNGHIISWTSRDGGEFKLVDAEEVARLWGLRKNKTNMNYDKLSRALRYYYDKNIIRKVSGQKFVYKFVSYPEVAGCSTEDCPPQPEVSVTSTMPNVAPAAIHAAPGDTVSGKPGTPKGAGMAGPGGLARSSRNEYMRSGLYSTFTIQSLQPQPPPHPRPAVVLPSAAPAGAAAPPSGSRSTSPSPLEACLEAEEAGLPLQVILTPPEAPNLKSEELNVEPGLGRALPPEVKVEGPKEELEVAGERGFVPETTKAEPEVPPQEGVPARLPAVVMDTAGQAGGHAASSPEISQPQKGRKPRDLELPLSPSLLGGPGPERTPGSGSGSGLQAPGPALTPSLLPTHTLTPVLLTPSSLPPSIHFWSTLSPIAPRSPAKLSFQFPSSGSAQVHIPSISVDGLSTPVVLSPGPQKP
Procedure, shortened: as §1

[3] = biological target: T3, GABPA (Homo sapiens, UniProt Q06546 1-454); settings: protein: recombinant; tags: N-terminal GST; dsDNA, one strand shown
T3 sequence: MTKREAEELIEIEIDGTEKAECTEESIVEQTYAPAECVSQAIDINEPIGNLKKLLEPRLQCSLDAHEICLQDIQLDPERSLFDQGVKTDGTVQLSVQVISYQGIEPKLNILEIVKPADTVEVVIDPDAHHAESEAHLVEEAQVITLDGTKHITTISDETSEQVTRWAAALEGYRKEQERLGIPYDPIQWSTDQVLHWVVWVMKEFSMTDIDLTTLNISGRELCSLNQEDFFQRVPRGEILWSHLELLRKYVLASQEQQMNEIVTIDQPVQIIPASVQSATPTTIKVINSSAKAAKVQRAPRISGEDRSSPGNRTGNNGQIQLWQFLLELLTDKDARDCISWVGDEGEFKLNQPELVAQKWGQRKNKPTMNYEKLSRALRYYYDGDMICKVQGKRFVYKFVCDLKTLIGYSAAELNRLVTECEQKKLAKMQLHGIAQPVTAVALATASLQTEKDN
Procedure, shortened: as §1

[4] = biological target: T4, ERG (Homo sapiens, UniProt P11308 1-479); settings: protein: recombinant; tags: N-terminal GST; dsDNA, one strand shown
T4 sequence: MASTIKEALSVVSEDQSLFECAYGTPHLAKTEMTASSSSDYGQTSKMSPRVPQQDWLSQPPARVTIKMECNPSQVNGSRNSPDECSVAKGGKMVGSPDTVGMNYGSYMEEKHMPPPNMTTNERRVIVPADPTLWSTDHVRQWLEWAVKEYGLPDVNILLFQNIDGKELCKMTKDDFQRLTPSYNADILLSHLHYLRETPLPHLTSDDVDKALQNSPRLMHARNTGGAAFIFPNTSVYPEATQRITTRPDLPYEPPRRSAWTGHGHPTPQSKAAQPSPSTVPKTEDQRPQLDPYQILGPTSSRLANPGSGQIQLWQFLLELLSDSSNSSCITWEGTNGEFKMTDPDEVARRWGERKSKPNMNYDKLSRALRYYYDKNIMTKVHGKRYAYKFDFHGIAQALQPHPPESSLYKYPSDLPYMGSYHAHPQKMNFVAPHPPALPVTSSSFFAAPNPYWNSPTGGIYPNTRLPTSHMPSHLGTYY
Procedure, shortened: as §1

[5] = biological target: ELF1 (Homo sapiens, UniProt P32519 1-619); settings: protein: recombinant; tags: N-terminal GST; dsDNA, one strand shown
Sequence of ELF1 (P32519 whole entry): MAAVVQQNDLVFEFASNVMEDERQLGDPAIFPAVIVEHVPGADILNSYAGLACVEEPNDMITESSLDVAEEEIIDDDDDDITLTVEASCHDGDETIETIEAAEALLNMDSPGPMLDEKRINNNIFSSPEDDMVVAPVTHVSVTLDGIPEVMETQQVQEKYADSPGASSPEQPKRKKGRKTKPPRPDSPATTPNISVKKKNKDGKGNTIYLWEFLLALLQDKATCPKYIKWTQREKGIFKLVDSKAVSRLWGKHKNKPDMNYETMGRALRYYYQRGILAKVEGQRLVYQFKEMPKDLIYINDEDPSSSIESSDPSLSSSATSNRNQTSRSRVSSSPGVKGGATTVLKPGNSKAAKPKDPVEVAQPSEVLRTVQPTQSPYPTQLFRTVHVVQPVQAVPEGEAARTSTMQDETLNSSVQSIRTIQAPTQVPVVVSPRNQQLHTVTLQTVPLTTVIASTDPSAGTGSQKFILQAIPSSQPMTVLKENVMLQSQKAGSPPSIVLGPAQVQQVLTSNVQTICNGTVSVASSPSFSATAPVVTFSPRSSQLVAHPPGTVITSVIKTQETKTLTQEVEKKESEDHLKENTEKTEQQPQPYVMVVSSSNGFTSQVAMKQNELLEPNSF
Procedure, shortened: as §1

[6] = biological target: T5, EHF (Homo sapiens, UniProt Q9NZC4 1-300); settings: protein: recombinant; tags: N-terminal GST; dsDNA, one strand shown
T5 sequence: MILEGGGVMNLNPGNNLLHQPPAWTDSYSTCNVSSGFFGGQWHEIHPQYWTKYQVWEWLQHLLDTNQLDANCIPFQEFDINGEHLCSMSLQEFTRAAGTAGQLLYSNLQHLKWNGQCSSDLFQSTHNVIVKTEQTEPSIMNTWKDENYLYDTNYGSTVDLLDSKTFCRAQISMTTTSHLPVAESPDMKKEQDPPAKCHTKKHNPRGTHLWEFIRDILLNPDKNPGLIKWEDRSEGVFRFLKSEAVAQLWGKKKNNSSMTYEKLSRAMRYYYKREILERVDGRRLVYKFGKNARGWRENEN
Procedure, shortened: as §1

[7] = biological target: SPI1 (Homo sapiens, UniProt P17947 1-270); settings: protein: recombinant; tags: N-terminal GST; dsDNA, one strand shown
Procedure, shortened: as §1

[8] = biological target: SPIB (Homo sapiens, UniProt Q01892 1-262); settings: protein: recombinant; tags: N-terminal GST; dsDNA, one strand shown
Sequence of SPIB (Q01892 whole entry): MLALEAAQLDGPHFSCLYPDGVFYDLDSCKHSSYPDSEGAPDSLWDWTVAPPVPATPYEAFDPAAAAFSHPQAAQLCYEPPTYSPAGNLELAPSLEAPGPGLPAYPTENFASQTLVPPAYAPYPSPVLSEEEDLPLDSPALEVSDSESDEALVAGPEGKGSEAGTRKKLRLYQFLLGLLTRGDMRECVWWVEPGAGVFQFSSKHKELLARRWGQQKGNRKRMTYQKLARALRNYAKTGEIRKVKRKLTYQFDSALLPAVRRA
Procedure, shortened: as §1

[9] = biological target: T6, ELK3 (Homo sapiens, UniProt P41970 1-407); settings: protein: recombinant; tags: N-terminal GST; dsDNA, one strand shown
T6 sequence: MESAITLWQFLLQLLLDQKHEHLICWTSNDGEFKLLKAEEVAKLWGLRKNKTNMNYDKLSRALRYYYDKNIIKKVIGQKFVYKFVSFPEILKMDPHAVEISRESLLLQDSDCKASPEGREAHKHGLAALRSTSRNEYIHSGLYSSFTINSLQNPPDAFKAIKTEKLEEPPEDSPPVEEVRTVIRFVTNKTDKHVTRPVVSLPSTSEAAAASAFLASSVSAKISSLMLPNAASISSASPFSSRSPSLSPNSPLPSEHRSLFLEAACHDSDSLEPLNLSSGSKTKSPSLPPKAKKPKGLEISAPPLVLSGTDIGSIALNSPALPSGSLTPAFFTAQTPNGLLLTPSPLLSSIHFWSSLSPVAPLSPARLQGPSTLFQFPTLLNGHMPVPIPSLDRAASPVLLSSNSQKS
Procedure, shortened: as §1

[10] = biological target: T7, FEV (Homo sapiens, UniProt Q99581 1-238); settings: protein: recombinant; tags: N-terminal GST; dsDNA, one strand shown
T7 sequence: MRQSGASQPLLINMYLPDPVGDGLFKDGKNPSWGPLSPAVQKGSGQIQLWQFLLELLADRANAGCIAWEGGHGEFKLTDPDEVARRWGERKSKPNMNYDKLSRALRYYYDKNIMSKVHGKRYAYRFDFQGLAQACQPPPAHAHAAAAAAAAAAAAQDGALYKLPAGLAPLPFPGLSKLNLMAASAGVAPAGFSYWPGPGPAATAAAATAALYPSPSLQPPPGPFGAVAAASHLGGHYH
Procedure, shortened: as §1

[11] = biological target: ETV5 (Homo sapiens, UniProt P41161 1-510); settings: protein: recombinant; tags: N-terminal GST; dsDNA, one strand shown
Sequence of ETV5 (P41161 whole entry): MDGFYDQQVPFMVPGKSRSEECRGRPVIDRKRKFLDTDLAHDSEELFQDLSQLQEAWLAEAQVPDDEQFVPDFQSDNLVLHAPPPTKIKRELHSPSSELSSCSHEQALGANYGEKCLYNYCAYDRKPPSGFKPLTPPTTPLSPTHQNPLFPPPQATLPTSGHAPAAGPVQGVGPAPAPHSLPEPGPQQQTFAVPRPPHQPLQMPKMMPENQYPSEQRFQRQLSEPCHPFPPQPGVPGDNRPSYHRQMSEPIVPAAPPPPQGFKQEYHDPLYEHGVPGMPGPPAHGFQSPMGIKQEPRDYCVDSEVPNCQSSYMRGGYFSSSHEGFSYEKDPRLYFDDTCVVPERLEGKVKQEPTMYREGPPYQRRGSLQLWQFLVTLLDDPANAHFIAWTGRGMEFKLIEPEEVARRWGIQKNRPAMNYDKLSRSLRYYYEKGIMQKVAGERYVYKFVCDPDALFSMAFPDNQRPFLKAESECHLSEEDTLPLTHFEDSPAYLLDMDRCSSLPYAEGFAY
Procedure, shortened: as §1

[12] = biological target: HSF1 (Homo sapiens, UniProt Q00613 1-529); settings: protein: recombinant; tags: N-terminal GST; chain copies: 3; dsDNA, one strand shown
Sequence of HSF1 (Q00613 whole entry): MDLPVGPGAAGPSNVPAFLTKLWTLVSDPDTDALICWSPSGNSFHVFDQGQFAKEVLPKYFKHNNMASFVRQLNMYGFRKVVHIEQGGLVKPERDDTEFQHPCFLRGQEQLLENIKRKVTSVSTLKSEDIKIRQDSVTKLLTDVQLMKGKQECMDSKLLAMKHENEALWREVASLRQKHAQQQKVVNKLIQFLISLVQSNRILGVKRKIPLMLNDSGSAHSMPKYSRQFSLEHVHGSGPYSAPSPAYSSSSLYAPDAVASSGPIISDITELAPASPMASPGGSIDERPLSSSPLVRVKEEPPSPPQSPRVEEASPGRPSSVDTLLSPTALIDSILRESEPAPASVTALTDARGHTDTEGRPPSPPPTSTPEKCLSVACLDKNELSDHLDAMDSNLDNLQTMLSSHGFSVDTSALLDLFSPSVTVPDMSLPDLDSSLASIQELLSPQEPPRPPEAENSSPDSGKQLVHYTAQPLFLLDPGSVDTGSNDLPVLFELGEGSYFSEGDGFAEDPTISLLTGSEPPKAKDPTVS
Procedure, shortened: as §1

[13] = biological target: T8, SPIC (Homo sapiens, UniProt Q8N5J4 1-248); settings: protein: recombinant; tags: N-terminal GST; dsDNA, one strand shown
T8 sequence: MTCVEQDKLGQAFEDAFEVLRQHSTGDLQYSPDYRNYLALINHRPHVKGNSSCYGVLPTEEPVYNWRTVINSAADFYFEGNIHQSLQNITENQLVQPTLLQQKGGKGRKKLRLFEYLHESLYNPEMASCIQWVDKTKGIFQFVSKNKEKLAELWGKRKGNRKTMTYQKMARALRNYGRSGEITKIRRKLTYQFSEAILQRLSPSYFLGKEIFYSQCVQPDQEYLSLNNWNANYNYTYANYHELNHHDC
Procedure, shortened: as §1

[14] = biological target: ELF4 (Homo sapiens, UniProt Q99607 1-663); settings: protein: recombinant; tags: N-terminal GST; dsDNA, one strand shown
Sequence of ELF4 (Q99607 whole entry): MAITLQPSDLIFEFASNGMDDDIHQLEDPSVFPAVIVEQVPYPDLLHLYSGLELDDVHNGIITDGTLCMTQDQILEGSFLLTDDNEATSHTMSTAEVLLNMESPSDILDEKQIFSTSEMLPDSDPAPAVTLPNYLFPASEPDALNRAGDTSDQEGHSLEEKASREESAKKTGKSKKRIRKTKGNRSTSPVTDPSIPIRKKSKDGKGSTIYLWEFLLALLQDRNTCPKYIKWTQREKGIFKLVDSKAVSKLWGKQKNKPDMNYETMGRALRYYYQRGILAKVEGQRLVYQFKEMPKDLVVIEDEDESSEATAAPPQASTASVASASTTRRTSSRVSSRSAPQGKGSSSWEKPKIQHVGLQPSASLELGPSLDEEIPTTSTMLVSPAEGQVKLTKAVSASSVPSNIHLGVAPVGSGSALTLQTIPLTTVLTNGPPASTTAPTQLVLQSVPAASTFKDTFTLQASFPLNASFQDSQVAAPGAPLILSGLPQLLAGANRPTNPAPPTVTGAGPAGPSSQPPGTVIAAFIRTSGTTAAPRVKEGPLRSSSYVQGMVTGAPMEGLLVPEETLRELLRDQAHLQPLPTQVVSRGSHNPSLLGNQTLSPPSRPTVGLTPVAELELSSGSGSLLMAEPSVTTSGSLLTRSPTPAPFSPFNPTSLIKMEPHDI
Procedure, shortened: as §1

[15] = biological target: T9, ELK4 (Homo sapiens, UniProt P28324-2 1-405); settings: protein: recombinant; tags: N-terminal GST; dsDNA, one strand shown
T9 sequence: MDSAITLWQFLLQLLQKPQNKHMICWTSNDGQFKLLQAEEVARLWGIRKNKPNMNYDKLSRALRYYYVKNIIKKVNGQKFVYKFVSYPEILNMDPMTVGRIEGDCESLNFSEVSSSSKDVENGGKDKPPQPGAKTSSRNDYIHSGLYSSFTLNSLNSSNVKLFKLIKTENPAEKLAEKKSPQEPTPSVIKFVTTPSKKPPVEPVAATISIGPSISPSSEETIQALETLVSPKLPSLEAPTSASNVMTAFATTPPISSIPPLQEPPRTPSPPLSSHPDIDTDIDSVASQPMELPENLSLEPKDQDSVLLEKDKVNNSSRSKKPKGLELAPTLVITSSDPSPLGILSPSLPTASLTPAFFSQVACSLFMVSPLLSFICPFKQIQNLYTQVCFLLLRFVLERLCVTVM
Procedure, shortened: as §1

[16] = biological target: T10, ETV2 (Homo sapiens, UniProt O00321 1-342); settings: protein: recombinant; tags: N-terminal GST; dsDNA, one strand shown
T10 sequence: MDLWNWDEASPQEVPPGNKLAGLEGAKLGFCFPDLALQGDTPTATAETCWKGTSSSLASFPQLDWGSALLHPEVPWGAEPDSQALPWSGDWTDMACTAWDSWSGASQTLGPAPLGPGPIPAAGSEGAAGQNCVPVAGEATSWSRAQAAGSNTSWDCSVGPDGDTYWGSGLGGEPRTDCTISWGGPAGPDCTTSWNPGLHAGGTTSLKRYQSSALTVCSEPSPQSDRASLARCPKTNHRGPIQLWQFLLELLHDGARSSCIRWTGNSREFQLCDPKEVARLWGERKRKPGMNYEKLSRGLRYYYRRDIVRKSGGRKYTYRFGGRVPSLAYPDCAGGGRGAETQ
Procedure, shortened: as §1

[17] = biological target: T11, ELF3 (Homo sapiens, UniProt P78545 1-371); settings: protein: recombinant; tags: N-terminal GST; dsDNA, one strand shown
T11 sequence: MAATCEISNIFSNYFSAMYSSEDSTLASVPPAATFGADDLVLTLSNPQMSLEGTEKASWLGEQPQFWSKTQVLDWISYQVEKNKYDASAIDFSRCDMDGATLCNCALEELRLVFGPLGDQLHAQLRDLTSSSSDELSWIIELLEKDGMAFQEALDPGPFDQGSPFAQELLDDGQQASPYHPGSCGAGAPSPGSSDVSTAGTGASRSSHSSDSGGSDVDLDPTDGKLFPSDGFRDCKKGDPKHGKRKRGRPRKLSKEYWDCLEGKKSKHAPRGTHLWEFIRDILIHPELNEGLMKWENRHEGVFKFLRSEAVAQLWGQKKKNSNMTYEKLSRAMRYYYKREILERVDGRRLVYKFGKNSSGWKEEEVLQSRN
Procedure, shortened: as §1

[18] = biological target: ETV1 (Homo sapiens, UniProt P50549 1-477); settings: protein: recombinant; tags: N-terminal GST; dsDNA, one strand shown
Sequence of ETV1 (P50549 whole entry): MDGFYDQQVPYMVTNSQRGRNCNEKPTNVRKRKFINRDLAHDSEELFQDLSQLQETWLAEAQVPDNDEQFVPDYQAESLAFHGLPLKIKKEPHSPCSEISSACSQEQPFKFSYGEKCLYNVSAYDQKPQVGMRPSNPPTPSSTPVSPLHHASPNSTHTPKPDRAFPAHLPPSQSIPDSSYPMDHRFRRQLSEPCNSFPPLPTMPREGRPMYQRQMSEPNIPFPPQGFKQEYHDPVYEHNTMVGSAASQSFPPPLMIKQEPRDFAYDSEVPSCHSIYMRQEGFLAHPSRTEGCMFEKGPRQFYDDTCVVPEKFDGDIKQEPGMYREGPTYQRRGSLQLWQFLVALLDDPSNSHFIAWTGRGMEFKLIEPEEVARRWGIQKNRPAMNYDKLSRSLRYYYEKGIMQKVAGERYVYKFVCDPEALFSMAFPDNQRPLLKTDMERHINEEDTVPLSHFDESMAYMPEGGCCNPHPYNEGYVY
Procedure, shortened: as §1

Q: Which results are given for CCGTAC?
A: binding signal [1]: 1.39 fold enrichment (6-mer frequency, TF over GST control); binding signal [2]: 1.25 fold enrichment (6-mer frequency, TF over GST control); binding signal [3]: 1.33 fold enrichment (6-mer frequency, TF over GST control); binding signal [4]: 1.3 fold enrichment (6-mer frequency, TF over GST control); binding signal [5]: 1.45 fold enrichment (6-mer frequency, TF over GST control); binding signal [6]: 1.33 fold enrichment (6-mer frequency, TF over GST control); binding signal [7]: 1.22 fold enrichment (6-mer frequency, TF over GST control); binding signal [8]: 1.15 fold enrichment (6-mer frequency, TF over GST control); binding signal [9]: 1.28 fold enrichment (6-mer frequency, TF over GST control); binding signal [10]: 1.24 fold enrichment (6-mer frequency, TF over GST control); binding signal [11]: 1.33 fold enrichment (6-mer frequency, TF over GST control); binding signal [12]: 1.06 fold enrichment (6-mer frequency, TF over GST control); binding signal [13]: 1.18 fold enrichment (6-mer frequency, TF over GST control); binding signal [14]: 1.26 fold enrichment (6-mer frequency, TF over GST control); binding signal [15]: 1.36 fold enrichment (6-mer frequency, TF over GST control); binding signal [16]: 1.42 fold enrichment (6-mer frequency, TF over GST control); binding signal [17]: 1.33 fold enrichment (6-mer frequency, TF over GST control); binding signal [18]: 1.34 fold enrichment (6-mer frequency, TF over GST control)
